Source: PubChem BioAssay
Peg3 prom inh: reduces Peg3 promoter-driven luciferase expression in HeLa; hit rate 1.7% among 360,000; HeLa PEG-Prom luciferase reporter, luminescence, overnight; AID 588405; inhibition, % at 20 µM;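 active means inhibition of at least 50% at 20 µM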
MITF TRPM1 inh: reduces MITF-dependent TRPM1 promoter luciferase signal. SK-MEL-5 TRPM1 promoter luciferase, 24 h. inhibition, % at 12.5 µM. hit rate 0.83% among 330,000;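 active means mean inhibition across replicates of 60% or more, whatever share of single replicates reaches that level; inconclusive means some that reach 60%, reason not given; inactive means mean inhibition across replicates below 60%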
KKLEB cytotox: CF airway cell cytotoxicity counter-screen. KKLEB CF airway cells viability, ATPlite luminescence, overnight; active compounds read low; cells stimulated with P. aeruginosa culture filtrate. hit rate 0.36% among 360,000. activity change (cytotoxicity), % at 5 µM. AID 602141;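 active means corrected activity change at or below -50% at 5 µM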
HIF-2a block: inhibitors of HIF-2a. 786-0 RCC cells HIF-2a reporter, luciferase luminescence, overnight. inhibition, % at 18.8 µM. hit rate 0.72% among 360,000;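 active means inhibition of the luminescence signal of 40% or more relative to plate controls, in a single-dose primary screen at 18.75 µM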
CF NFkB block: cystic fibrosis NF-kB activation inhibition | KKLEB NF-kB-GFP reporter, PAF-induced, GFP fluorescence overnight | inhibition, % at 5 µM | hit rate 0.86% among 360,000;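 active means at least 50% inhibition at 5 µM, scaled per plate between neutral and stimulator controls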;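 further: PAF is a Pseudomonas aeruginosa culture filtrate used as stimulus; plate controls were PAF-stimulated DMSO wells for no effect and unstimulated DMSO wells for full effect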
Shn3 3UTR inh: inhibitors of Schnurri-3 3'UTR reporter in osteoblasts; Clone20 osteoblast Shn3 3'UTR firefly luciferase, 24 h; inhibition, % at 12.5 µM; hit rate 0.52% among 360,000;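 active means mean inhibition of at least 75% with every replicate also reaching 75%; inconclusive means mean inhibition at least 75% but some replicate below; inactive means mean inhibition below 75%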;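 further: 0% = median of neutral control wells and 100% = pilot-screen positive control compound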
CF NFkB conf: confirmation of cystic fibrosis induced NF-kB inhibitors. KKLEB CF airway cells, PAF-induced NF-kB-GFP fluorescence, overnight. AID 602472. inhibition, % at 5 µM. shares compounds with CF NFkB block. hit rate 64% among 1,300; in the data active means inhibition above about 40%;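 further: stimulus PAF is a Pseudomonas aeruginosa filtrate and not platelet activating factor; plate controls were DMSO wells with stimulus for no effect and unstimulated DMSO wells for full effect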
Mdm2-MdmX confirm: Mdm2/MdmX (human) interaction inhibition, confirmed. shares compounds with HIF-2a block. SaOS-2 split-luciferase Mdm2/MdmX complementation, luminescence. inhibition, % at 8 µM. hit rate 99% among 740;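 active means mean inhibition of the luminescence signal across two replicates at or above 26 percent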
Target sequence (O15151 whole entry, looked up): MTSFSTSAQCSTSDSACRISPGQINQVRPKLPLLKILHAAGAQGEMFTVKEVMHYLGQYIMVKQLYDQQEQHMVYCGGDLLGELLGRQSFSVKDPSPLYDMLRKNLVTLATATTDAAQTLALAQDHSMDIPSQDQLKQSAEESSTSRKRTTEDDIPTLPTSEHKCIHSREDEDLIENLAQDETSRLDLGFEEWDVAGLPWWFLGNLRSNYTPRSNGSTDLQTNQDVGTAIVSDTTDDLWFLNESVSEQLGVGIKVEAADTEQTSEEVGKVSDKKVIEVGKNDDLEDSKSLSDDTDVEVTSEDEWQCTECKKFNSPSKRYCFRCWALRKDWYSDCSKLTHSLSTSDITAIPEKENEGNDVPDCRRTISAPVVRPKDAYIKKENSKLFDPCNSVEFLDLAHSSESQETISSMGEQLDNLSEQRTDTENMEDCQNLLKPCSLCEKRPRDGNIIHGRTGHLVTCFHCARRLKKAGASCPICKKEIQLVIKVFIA
Target sequence (Q00987 whole entry, looked up): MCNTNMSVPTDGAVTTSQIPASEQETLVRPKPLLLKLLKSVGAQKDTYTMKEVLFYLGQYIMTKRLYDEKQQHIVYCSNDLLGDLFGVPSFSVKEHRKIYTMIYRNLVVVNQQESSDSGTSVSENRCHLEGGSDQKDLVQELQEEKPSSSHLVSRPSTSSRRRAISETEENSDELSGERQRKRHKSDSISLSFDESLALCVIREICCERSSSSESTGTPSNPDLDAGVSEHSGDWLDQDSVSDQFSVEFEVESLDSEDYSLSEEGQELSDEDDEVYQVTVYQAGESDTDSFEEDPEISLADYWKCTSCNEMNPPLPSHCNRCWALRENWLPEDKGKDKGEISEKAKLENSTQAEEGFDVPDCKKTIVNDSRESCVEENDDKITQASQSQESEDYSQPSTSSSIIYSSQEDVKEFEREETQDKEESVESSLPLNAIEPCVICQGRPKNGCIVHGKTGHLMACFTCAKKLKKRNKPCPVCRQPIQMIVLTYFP
HIF-2a conf: HIF-2a inhibition, single concentration confirmation; shares compounds with HIF-2a block; 786-0 RCC cells, HIF-2a luciferase reporter luminescence, overnight; inhibition, % at 18.8 µM; hit rate 56% among 1,800; AID 651580;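 active means mean inhibition across four replicates of at least 40 percent at the single tested concentration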
HIF-1a counter: inhibits HIF-1a reporter, a counter-screen for HIF-2a inhibitors; shares compounds with HIF-2a block; MiaPaCa-2 HIF-1a luciferase reporter, desferoxamine, overnight; inhibition, % at 18.8 µM; hit rate 72% among 1,800; AID 651589;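 active means mean inhibition of the reporter signal across four replicates at the single tested dose of 50% or more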
* = called active by the depositor; ? = inconclusive; . = no result shown. In the library only some 2.8% were active in any assay of this set; here they are far more common.

SMILES	Peg3 prom inh	MITF TRPM1 inh	KKLEB cytotox	HIF-2a block	CF NFkB block	Shn3 3UTR inh	HIF-2a conf	HIF-1a counter	others
COc1ccc(S(=O)(=O)N2c3ccccc3OCC2C)cc1 (stereo not drawn)	16	21	-8	29	18	21	.	.
CS(=O)(=O)c1ccc2nc(NC(=O)c3ccco3)sc2c1	-147	-21	-11	-132	25	-34	.	.
CCc1cc(SC#N)cc(C)c1NC(=O)CCl	-87	9	-48	46*	66*	8	47*	62*	CF NFkB conf=54*
O=C(c1nnsc1S(=O)c1ccc(Cl)cc1)N1CCOCC1 (stereo not drawn)	101*	88*	-6	28	84*	94*	.	.	CF NFkB conf=105*;Mdm2-MdmX confirm=102*
O=C(Nc1ccc(N2CCN(C(=O)c3ccc(Cl)cc3)CC2)cc1)c1ccc([N+](=O)[O-])o1	104*	90*	-78*	97*	96*	98*	87*	107*
CC1(C)Cc2c(sc(NC(=O)c3ccc(C(=O)c4ccccc4)cc3)c2C#N)C(C)(C)N1	16	8	-10	-1	-5	15	.	.
O=C1Nc2ccccc2N=C(c2ccc3c(c2)OCO3)C1N(C(=O)c1ccc2ccccc2c1)C1CC1 (stereo not drawn)	-221	.	-10	-328	12	-9	.	.
O=Cc1ccc2c(c1)OCCOCCOCCOCCO2	1	.	-2	8	-6	-18	.	.
O=S(=O)(Cc1nnnn1-c1ccc(Br)cc1)c1ccccc1	8	.	10	2	-14	5	.	.
CC(C)CNC(=O)c1coc(=O)c(Br)c1	74*	1	-12	70*	74*	1	-12	52*	CF NFkB conf=95*
Cn1cc([N+](=O)[O-])c(C(=O)Nc2ccn(C34CC5CC(CC(C5)C3)C4)n2)n1	7	15	-2	49*	28	6	60*	57*
Cc1cc(C)cc(OCC(=O)O/N=C(\N)c2cccnc2)c1	-13	.	11	-38	-4	10	.	.
C=CCN(Cc1ccc(Cl)s1)C(=O)c1cc(S(=O)(=O)N2CCOCC2)ccc1F	-1	3	-8	14	12	24	.	.
O=C(Nc1ccc(S(=O)(=O)N2CCCCCC2)cc1)c1[nH]ncc1[N+](=O)[O-]	-21	70*	-12	40*	70*	3	74*	88*	CF NFkB conf=-49
Cc1cccc(C)c1NC(=O)CNC(=O)c1cn(-c2ccccc2)nc1-c1ccccc1	-4	5	9	-6	-30	-8	.	.
Cc1ccccc1OCCC(=O)OCC(=O)NNC(=O)c1cccs1	-3	-4	-12	13	-10	-12	.	.
CN(C)CCCN(C(=O)CCS(=O)(=O)c1ccccc1)c1nc2cc3c(cc2s1)OCO3	107*	58	-11	62*	96*	7	38	102*	CF NFkB conf=104*
CCCc1cc(-c2[nH]ncc2-c2ccc3c(c2)OCCCO3)c(O)cc1O	69*	14	-5	46*	50*	32	30	81*	CF NFkB conf=68*
O=C(CCN1C(=O)/C(=C\c2ccccc2)SC1=S)Nc1ccc(C(=O)O)cc1	12	1	0	19	18	12	.	.
CC1CCC/C=C/C(=O)c2c(O)cc(O)cc2CC(=O)O1 (stereo not drawn)	106*	92*	-5	91*	82*	87*	80*	102*	CF NFkB conf=36;Mdm2-MdmX confirm=103*
CCC(C)(C)c1ccc(Oc2cccc(C(=O)O)c2)cc1	-209	-35	-5	25	-12	-47	.	.
C#CCn1c(S(=O)(=O)Cc2ccc(C)cc2)nc(-c2ccccc2)c1-c1ccccc1	33	-7	16	-17	-16	26	.	.	Mdm2-MdmX confirm=100*
O=C(CSc1ccccn1)Nc1nonc1[N+](=O)[O-]	104*	86*	-15	47*	88*	95*	23	-34	CF NFkB conf=1
Cc1ccc(Cn2ccc(NC(=O)c3nn(C)cc3[N+](=O)[O-])n2)cc1	48	23	15	-70	-14	?	.	.
CN1CCN(S(=O)(=O)c2ccc(Sc3nnnn3-c3ccccc3)c([N+](=O)[O-])c2)CC1	91*	88*	-30	67*	88*	87*	39	100*	CF NFkB conf=64*;Mdm2-MdmX confirm=102*
SMILES	Peg3 prom inh	MITF TRPM1 inh	KKLEB cytotox	HIF-2a block	CF NFkB block	Shn3 3UTR inh	HIF-2a conf	HIF-1a counter	others
CC(=C/c1ccccc1)/C=N/n1c(-c2ccncc2)n[nH]c1=S	-1	-30	-4	16	76*	3	.	.	CF NFkB conf=78*;Mdm2-MdmX confirm=89*
O=S1(=O)CCC(NC(=S)SCCOc2ccccc2)C1 (stereo not drawn)	-7	32	3	50*	58*	0	48*	67*	CF NFkB conf=86*
CCOC(=O)c1nc(S(C)(=O)=O)ncc1Cl	105*	29	-4	46*	69*	96*	-3	6	CF NFkB conf=-14
CN(Cc1c(F)cccc1Cl)C(=O)c1cccc(S(=O)(=O)N2CCN(Cc3ccccc3)CC2)c1	20	8	-5	23	20	15	.	.
N#C/C(=C\c1cccc(NC(=O)c2ccccc2Cl)c1)C(=O)NCCc1ccccc1	12	37	-31	80*	82*	-18	45*	93*	CF NFkB conf=9
Cc1cc(C=C2C(=O)c3ccccc3C2=O)c(C)n1-c1cccc(C(=O)O)c1	-66	-4	-6	-59	-6	-5	.	.
CC(=O)c1ccc(-c2ccc(C(=O)NCC(c3ccc(F)cc3)N3CCOCC3)o2)cc1 (stereo not drawn)	-38	-11	0	-35	-13	-6	.	.
CCOc1ccccc1NC(=O)Cn1nnc(C(=O)NCc2ccc3c(c2)OCO3)c1N	11	16	-14	10	8	3	.	.
CCOc1ccc(-n2cc(-c3ccc(OC)c(OC)c3)[nH]c2=S)cc1	-116	8	-3	-142	0	7	.	.
C=CCOc1ccc(/C=C2/C(=O)ON=C2C)cc1OC	47	17	1	27	4	47	.	.
CCOc1ccc2nc(NC(=O)CSc3nc4c(c(=O)n(C)c(=O)n4C)n3C(C)C)sc2c1	35	-14	2	-58	9	54	.	.
CCNC(=O)COc1cccc2ccccc12	6	0	14	2	-17	4	.	.
COc1ccc(N(C(=O)Cc2cccs2)C(C(=O)NC2CCCC2)c2ccncc2)cc1 (stereo not drawn)	-4	-23	-3	-11	3	-21	.	.
